Experimental data as given in article PMC5540273 (PLoS ONE, 2017).

Each molecule was assayed on HIPK3. Conditions: concentration: 1 μM, replicates: in singlicate; n = 1.
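Further: KINOMEscan kinase panel screen.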

Point of comparison: `COc1cc2ncnc(Nc3ccc4nc(-c5ccccc5)[nH]c4c3)c2cc1OC.Cl` [GW282450], “%Inh” value 32%. Against it:
- Cn1cncc1-c1ccc2ncnc(Nc3ccc(OCc4ccccc4)cc3)c2c1 [GW320571] — higher, 51%
- Cc1cc(-c2ccc3c(c2)CC[C@@H](N[C@@H](C)c2ccccc2)C3)cnc1N.Cl [GW412617] — lower, 12%
- Fc1cccc(COc2nnc(-c3ccc4c(c3)CCO4)o2)c1 — lower, 0%
- O=C(Nc1n[nH]c2cc(-c3cccc(F)c3F)ccc12)C1CC1 [SB-733894] — lower, 19%
- COc1cc(Nc2nccc(N3CCC(NC(=O)Nc4cc(C)ccc4C)C3)n2)cc(OC)c1OC (stereo not shown) [GSK1379762] — lower, 13%
- CC(C)(C)c1ccc(C(=O)Nc2cn3cc(Cl)ccc3n2)cc1 — lower, 0%
- COc1ccc2nc(-c3cccc(C)n3)nc(Nc3ccncc3)c2c1 [GSK204919] — lower, 11%
- Cc1c(O)cccc1Nc1ccnc2ccc(C(F)(F)F)cc12.Cl [GW466413] — lower, 0%
- Cc1ccc(-c2cc(-c3c[nH]nc3-c3ccccn3)ccn2)cc1 [GW684088] — lower, 1%
- O=S(=O)(c1ccc(-c2ccnc3[nH]ccc23)cc1)N1CCCC1 [GSK846226] — higher, 48%
- Cn1ccc2ncnc(Oc3cccc(C(=O)Nc4ccccc4)c3)c21 — lower, 5%
- CCCc1ccc(S(=O)(=O)NC2CCN(c3ccnc(Nc4ccc(F)cc4)n3)C2)cc1 (stereo not shown) [GSK1379715] — lower, 0%
- O=C1NC(=O)C(N2CCc3ccccc32)=C1c1ccccc1Cl [SB-373598] — lower, 13%
- COC(=O)c1c(-c2ccccc2)c2cc(OC)ccc2c(=O)n1Cc1ccccc1 — lower, 3%
- COc1cccc(-c2cc(-c3c[nH]nc3-c3ccccn3)ccn2)c1 [GW680338] — lower, 22%
- COC(=O)c1c(-c2ccccc2)c2cc(C(=O)O)ccc2c(=O)n1Cc1ccccc1 — lower, 0%
- Cc1cccc(-c2nc(Nc3ccncc3)c3ccccc3n2)n1 [GW855857] — lower, 0%
- Cc1cccc(-c2nc(-c3ccc(S(C)(=O)=O)cc3)sc2-c2ccnc(NCCc3ccccc3)c2)c1 — lower, 6%
- CN(C)CCN(C)C(=O)c1cc(-c2ccncc2)c(-c2ccc(Cl)c(O)c2)o1.Cl.Cl [SB-710397] — lower, 16%
- Cc1nnc(-c2ccc3occ(-c4ccc(S(C)=O)cc4)c3c2)[nH]1 (stereo not shown) — higher, 81%
- COc1cc2nccc(Nc3ccc(NC(=O)c4ccc(C)cc4)c(O)c3)c2cc1OC.Cl [GW440132] — lower, 0%
- Cc1cccc(-c2cc(Nc3ccncc3)c3ccccc3n2)n1 [GSK223675] — lower, 5%
- Cn1ccc2ncnc(Oc3ccc(Nc4nc5ccccc5[nH]4)cc3)c21 — lower, 0%
- Cc1cc(NCC(c2ccccc2)c2ccccc2)nc(NCc2ccc(C(F)(F)F)cc2)n1 [GW497681] — lower, 0%
- Cc1cccc(-c2nc(C)cc(Nc3ccncc3)n2)n1 [GSK257997] — lower, 7%
- Cl.c1ccc(-c2n[nH]cc2-c2ccnc(-c3ccc(CN4CCOCC4)cc3)c2)nc1 [GW776245] — lower, 0%
- Cc1ccc(NC(=O)Nc2cc(C(C)(C)C)nn2-c2ccccc2)cc1 [GSK1014915] — lower, 13%
- CC1=C(C(=O)Nc2cc3cn[nH]c3cc2F)C(c2ccc(C(F)(F)F)cc2)CC(=O)N1 (stereo not shown) [GSK429286] — lower, 13%
- Nc1nc(-c2nccs2)c(-c2ccnc3ccccc23)s1 [GW693542] — lower, 21%
- COc1ccc(C2=C(Nc3cccc(C(=O)O)c3)C(=O)NC2=O)cc1 [SB-390765] — lower, 21%
- O=C(O)COc1ncnc2cc(-c3ccc4[nH]ncc4c3)sc12 — higher, 47%
- Cc1cccc(-c2nc(Nc3cccc(C(N)=O)c3)c3ccccc3n2)n1 [GW876019] — lower, 2%
- CC(C)(C)c1ccc(C(=O)Nc2cn3cc(-c4cccnc4)ccc3n2)cc1 — lower, 25%
- COc1ccccc1CNC(=O)c1cc(C(=O)c2ccccc2C)c[nH]1 [GSK364507] — lower, 10%

Each molecule was assayed on HIPK4. Conditions: concentration: 1 μM, replicates: in singlicate; n = 1.

Point of comparison: `O=C1NC(=O)C(N2CCc3ccccc32)=C1c1ccccc1Cl` [SB-373598], “%Inh” value 12%. Against it:
- Cn1cncc1-c1ccc2ncnc(Nc3ccc(OCc4ccccc4)cc3)c2c1 [GW320571] — higher, 13%
- Cc1cc(-c2ccc3c(c2)CC[C@@H](N[C@@H](C)c2ccccc2)C3)cnc1N.Cl [GW412617] — lower, 6%
- Fc1cccc(COc2nnc(-c3ccc4c(c3)CCO4)o2)c1 — lower, 3%
- O=C(Nc1n[nH]c2cc(-c3cccc(F)c3F)ccc12)C1CC1 [SB-733894] — lower, 3%
- COc1cc(Nc2nccc(N3CCC(NC(=O)Nc4cc(C)ccc4C)C3)n2)cc(OC)c1OC (stereo not shown) [GSK1379762] — lower, 0%
- CC(C)(C)c1ccc(C(=O)Nc2cn3cc(Cl)ccc3n2)cc1 — lower, 0%
- COc1ccc2nc(-c3cccc(C)n3)nc(Nc3ccncc3)c2c1 [GSK204919] — lower, 0%
- Cc1c(O)cccc1Nc1ccnc2ccc(C(F)(F)F)cc12.Cl [GW466413] — lower, 0%
- Cc1ccc(-c2cc(-c3c[nH]nc3-c3ccccn3)ccn2)cc1 [GW684088] — lower, 0%
- O=S(=O)(c1ccc(-c2ccnc3[nH]ccc23)cc1)N1CCCC1 [GSK846226] — higher, 23%
- Cn1ccc2ncnc(Oc3cccc(C(=O)Nc4ccccc4)c3)c21 — lower, 0%
- CCCc1ccc(S(=O)(=O)NC2CCN(c3ccnc(Nc4ccc(F)cc4)n3)C2)cc1 (stereo not shown) [GSK1379715] — lower, 0%
- COC(=O)c1c(-c2ccccc2)c2cc(OC)ccc2c(=O)n1Cc1ccccc1 — lower, 0%
- COc1cccc(-c2cc(-c3c[nH]nc3-c3ccccn3)ccn2)c1 [GW680338] — higher, 21%
- COc1cc2ncnc(Nc3ccc4nc(-c5ccccc5)[nH]c4c3)c2cc1OC.Cl [GW282450] — higher, 35%
- COC(=O)c1c(-c2ccccc2)c2cc(C(=O)O)ccc2c(=O)n1Cc1ccccc1 — lower, 0%
- Cc1cccc(-c2nc(Nc3ccncc3)c3ccccc3n2)n1 [GW855857] — higher, 19%
- Cc1cccc(-c2nc(-c3ccc(S(C)(=O)=O)cc3)sc2-c2ccnc(NCCc3ccccc3)c2)c1 — lower, 8%
- CN(C)CCN(C)C(=O)c1cc(-c2ccncc2)c(-c2ccc(Cl)c(O)c2)o1.Cl.Cl [SB-710397] — lower, 0%
- Cc1nnc(-c2ccc3occ(-c4ccc(S(C)=O)cc4)c3c2)[nH]1 (stereo not shown) — higher, 36%
- COc1cc2nccc(Nc3ccc(NC(=O)c4ccc(C)cc4)c(O)c3)c2cc1OC.Cl [GW440132] — lower, 3%
- Cc1cccc(-c2cc(Nc3ccncc3)c3ccccc3n2)n1 [GSK223675] — lower, 0%
- Cn1ccc2ncnc(Oc3ccc(Nc4nc5ccccc5[nH]4)cc3)c21 — lower, 9%
- Cc1cc(NCC(c2ccccc2)c2ccccc2)nc(NCc2ccc(C(F)(F)F)cc2)n1 [GW497681] — lower, 0%
- Cc1cccc(-c2nc(C)cc(Nc3ccncc3)n2)n1 [GSK257997] — lower, 0%
- Cl.c1ccc(-c2n[nH]cc2-c2ccnc(-c3ccc(CN4CCOCC4)cc3)c2)nc1 [GW776245] — higher, 17%
- Cc1ccc(NC(=O)Nc2cc(C(C)(C)C)nn2-c2ccccc2)cc1 [GSK1014915] — lower, 0%
- CC1=C(C(=O)Nc2cc3cn[nH]c3cc2F)C(c2ccc(C(F)(F)F)cc2)CC(=O)N1 (stereo not shown) [GSK429286] — lower, 0%
- Nc1nc(-c2nccs2)c(-c2ccnc3ccccc23)s1 [GW693542] — lower, 0%
- COc1ccc(C2=C(Nc3cccc(C(=O)O)c3)C(=O)NC2=O)cc1 [SB-390765] — higher, 21%
- O=C(O)COc1ncnc2cc(-c3ccc4[nH]ncc4c3)sc12 — higher, 38%
- Cc1cccc(-c2nc(Nc3cccc(C(N)=O)c3)c3ccccc3n2)n1 [GW876019] — lower, 0%
- CC(C)(C)c1ccc(C(=O)Nc2cn3cc(-c4cccnc4)ccc3n2)cc1 — higher, 15%
- COc1ccccc1CNC(=O)c1cc(C(=O)c2ccccc2C)c[nH]1 [GSK364507] — lower, 0%
